Screening data (PubChem)
MCF10A rerep – DNA re-replication induction in MCF 10a cells; MCF 10A DNA re-replication, Hoechst nuclear intensity, 48 h; Potency, µM (top dose mostly 46.1 µM), for the others: at the highest dose activity, positive = re-replication, hits mostly activators; AID 624296; 350,000 tested, 2.9% active; note: % of control where 0% means no effect; nearly all actives have a fitted effect of over 50% in size
SW480 rereplic – inducers of DNA re-replication in SW480 colon cancer cells | AID 624297 | 340,000 tested, 1.8% active | Potency, µM (highest dose often 46.1 µM), inactives show top-dose re-replication activation, most hits filed as activators | SW480 DNA re-replication, Hoechst DNA content imaging, 48 h; note: % of control where 0% means no effect; nearly all actives have a fitted effect of over 55% in size
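Hoechst fluorescence of nuclei (405 nm excitation, 500-530 nm emission) measured by plate-scanning imager after 48 hr compound exposure at 37 C; re-replication scored as increased number of nuclei with elevated intensity.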
ELG1 DNA repair – blocks ELG1-dependent DNA repair in HEK293T cells; HEK293T ELG1-luciferase reporter, luminescence, 16 h; DNA damage induced by 5-fluorouridine; Potency, µM (series often up to 46.1 µM), without a hit: at the top dose activity change, negative = inhibition, actives largely listed as inhibitors; 330,000 tested, 2.3% active; AID 504467; note: % is set by controls: 0 for no effect and ±100 for the full control effect; nearly all actives have a fitted effect of over 55% in size
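Step one: seed 2,000 cells per well. Step two: pin-transfer compound or DMSO alongside 5-fluorouridine. Step three: incubate 16 hr, 37 °C, 5% CO2. Step four: add ONE-Glo, wait 30 min, read luminescence.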
RORgamma inh – ROR gamma (mouse) transcription inhibition | AID 2551 | Drosophila S2 Gal4-RORgamma UAS-luciferase reporter, 20 h | 310,000 tested, 5.4% active | P51450 | Potency, µM (highest dose often 53.6 µM), inactives show top-dose activity change, negative = inhibition, most hits filed as inhibitors; note: % is set by controls: 0 for no effect and ±100 for the full control effect; nearly all actives have a fitted effect of over 60% in size
Target sequence (P51450 whole entry, looked up, the tested form may be a part): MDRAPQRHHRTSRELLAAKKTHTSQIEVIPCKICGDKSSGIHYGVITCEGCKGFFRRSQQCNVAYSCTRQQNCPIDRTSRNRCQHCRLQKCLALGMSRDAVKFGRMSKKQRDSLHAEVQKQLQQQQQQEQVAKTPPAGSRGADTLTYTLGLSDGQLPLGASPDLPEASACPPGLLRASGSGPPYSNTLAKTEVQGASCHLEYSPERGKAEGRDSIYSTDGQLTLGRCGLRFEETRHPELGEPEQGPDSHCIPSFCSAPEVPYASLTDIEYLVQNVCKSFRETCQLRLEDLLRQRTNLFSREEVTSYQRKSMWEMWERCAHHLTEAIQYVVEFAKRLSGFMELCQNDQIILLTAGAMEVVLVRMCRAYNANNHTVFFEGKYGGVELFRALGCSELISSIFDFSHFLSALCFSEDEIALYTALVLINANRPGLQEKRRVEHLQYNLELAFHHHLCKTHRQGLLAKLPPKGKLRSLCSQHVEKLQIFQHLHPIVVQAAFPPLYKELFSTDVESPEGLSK
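Read-out: Photinus luciferase luminescence; inhibitors lower reporter signal. Insect Schneider cells with Gal4-ROR gamma fusion under metallothionein promoter, UAS reporter; 700 uM final copper sulfate induction, 20 hr, ambient temperature.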
VP16 counter – counter-screen for ROR gamma inhibitors: Gal4-VP16 reporter | Potency, µM (top dose mostly 53.6 µM), inactives show top-dose activity, negative = inhibition, most hits filed as inhibitors | Drosophila S2 Gal4-VP16 UAS-luciferase, luminescence, 20 h | 310,000 tested, 3.5% active;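 note: Gal4-VP16 expression switched on by copper sulfate through the metallothionein promoter; % is set by controls: 0 for no effect and ±100 for the full control effect; nearly all actives have a fitted effect of over 50% in size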
* hit, by the source's call; ? = inconclusive; · = no result shown; [ ] = remark or other dose. Hits are enriched below; roughly 10% of the tested compounds scored in any of these assays. Calls come from the whole dose curve; as a rule, active = well fitted curve in the direction sought with a large enough effect; inconclusive = small, poorly fitted or top-dose-only effect, or another doubt; inactive = no such curve, though single readings can be large; an effect the other way counts as inactive or inconclusive. Potency is the fitted concentration of half-maximal effect.

SMILES	MCF10A rerep	SW480 rereplic	ELG1 DNA repair	RORgamma inh	VP16 counter
COc1ccc(/C=C\C(=O)NCC(=O)N/N=C/c2cccc(OC)c2O)cc1	4%	?	-7%	1.6µM*	7.9µM*
COc1cc(OC)nc(Oc2cc(/C=N/O)ccc2OC)n1	?	12µM*	-6%	?	5%
CC1=CC[C@@]2(CO)COC(c3ccccc3O)C1C2 (stereo partly specified)	·	·	·	0%	-4%
COc1cc2[nH]c(=O)n3nc(-c4ccccc4)nc3c2cc1OC	-1%	-1%	21µM*	?	-10%
O=C(Cn1cnnn1)NC1CCCN(Cc2ccccc2F)C1 (stereo unspecified)	2%	-4%	-6%	-21%	0%
Cc1ccc(Cl)cc1N1CCN(C(=O)CN(C2CCCCC2)S(C)(=O)=O)CC1	3%	-22%	18µM*	27%	-2%
COCC(=O)N1CCC[C@@]2(CCN(c3ccccc3)C2)C1	·	·	·	-3%	1%
CCn1c(NCc2ccc(OC)cc2)nc2ccccc21	-5%	?	?	1%	7%
CC1=C(CC(=O)c2ccc(Cl)cc2)C(=O)c2ccccc2C1=O	4.1µM*	4.1µM*	?	-25%	0%
Cc1cc(C)cc(SCc2noc(C(=O)NCc3ccccc3)c2C(=O)NCc2ccccc2)c1	4.6µM*	-30%	-4%	-16%	5%
COCCNc1nnc(SCC(=O)NNC(=O)c2ccc([N+](=O)[O-])cc2)s1	-2%	-47%	-4%	·	·
Cc1ccc(CNC(=O)CN(C)C2=NS(=O)(=O)c3ccccc32)cc1	22%	-16%	?	·	·
Cc1[nH]c2ccccc2c1/C=N/Nc1nc(Nc2ccc(F)cc2)nc(N2CCOCC2)n1	5%	1%	21µM*	2.5µM*	5.6µM*
O=c1c2ccccc2nc(COc2ccccc2)n1/N=C/c1cc([N+](=O)[O-])ccc1O	26%	7%	-21%	5µM*	4µM*
O=C(O)CCCN1C(=O)/C(=C\c2ccc(-c3nc4ccccc4s3)o2)SC1=S	?	23µM*	?	-3%	-4%
CC[C@H](C)[C@H](N)C(=O)N[C@H]1CCC(=O)NCC(C(=O)N[C@@H](Cc2ccc(O)cc2)C(=O)N[C@@H](CCCNC(=N)N)C(=O)N[C@@H](CC(C)C)C(=O)N[C@@H](CCCNC(=N)N)C(=O)N[C@@H](Cc2ccc(O)cc2)C(N)=O)NC(=O)[C@@H]2CCCN2C(=O)[C@@H](NC(=O)[C@@H](N)[C@@H](C)CC)CCC(=O)NCC(C(=O)N[C@@H](Cc2ccc(O)cc2)C(=O)N[C@@H](CCCNC(=N)N)C(=O)N[C@@H](CC(C)C)C(=O)N[C@@H](CCCNC(=N)N)C(=O)N[C@@H](Cc2ccc(O)cc2)C(N)=O)NC(=O)[C@@H]2CCCN2C1=O (stereo partly specified)	·	·	·	-3%	-2%
C/C(=N\Nc1ccc([N+](=O)[O-])cc1[N+](=O)[O-])c1cc2c(ccc3ccccc32)oc1=O	·	·	10%	-19%	-4%
O=C(/C=C/c1ccnc2ccccc12)c1cccs1	9.2µM*	?	?	?	14µM*
Cc1onc(-c2ccccc2)c1C(=O)Nc1nnc(N2CCCCCC2)s1	19%	2%	?	?	0.35µM*
O=C(Nc1ccc2nc3n(c(=O)c2c1)CCCCC3)c1cc([N+](=O)[O-])ccc1F	15µM*	16µM*	?	16%	-7%
CN1/C(=C/C(=S)NC(=O)C2CCC2)C(C)(C)c2ccccc21	?	6%	?	6.3µM*	13µM*
Cn1c(SCC(=O)N/N=C/c2ccccn2)nnc1-c1ccccc1	-20%	-48%	1%	-9%	-4%
Nc1ccccc1C(=O)NNc1ncc(C(F)(F)F)cc1Cl	15µM*	5.8µM*	28%	0.79µM*	1µM*
C=CCn1c(Cc2ccccc2)n[nH]c1=S	1%	-6%	14%	7.1µM*	?
CCOC(=O)C(=Nc1ccccc1)NO	1%	-1%	18%	-17%	3%
SMILES	MCF10A rerep	SW480 rereplic	ELG1 DNA repair	RORgamma inh	VP16 counter
Cc1onc(-c2c(F)cccc2Cl)c1C(=O)Nc1nnc(C(F)(F)F)s1	6%	3%	-18%	?	?
O=C(N/N=C/c1cn(-c2ccccc2)nc1-c1cccs1)c1ccncc1	0%	24%	-12%	1.3µM*	2.2µM*
COc1cccc(C(=O)CSc2nccn2C)c1	-8%	3%	?	10µM*	?
COc1ccc(/C=N/NC(=O)c2ccn[nH]2)cc1CSc1ccccn1	2%	-29%	?	4%	16%
COc1ccc(NC(=O)CN(c2ccc(C)cc2)S(=O)(=O)c2c(C)nn(C)c2C)cc1OC	4%	0%	-26%	16µM*	?
CCC(C(=O)O)n1c2ccccc2c2cn[nH]c(=O)c21 (stereo unspecified)	-11%	-30%	1%	-9%	-4%
COc1cc2c(cc1OC)C(Cc1ccc(O)cc1)NCC2 (stereo unspecified)	?	?	-9%	2%	-4%
Cc1ccc(NC(=O)CSCc2cc(=O)n3cc(C)sc3n2)c(C)c1	-4%	0%	3%	-5%	-5%
O=C(CSc1nnc(-c2ccccc2)c(-c2ccccc2)n1)N1CCc2ccccc21	?	3%	-23%	3.2µM*	5%
Nc1nc2ccccc2n1CCOc1ccc(Cl)cc1	?	-7%	-16%	?	-12%
CCOC(=O)CC1=CCc2c1ccc(OC)c2OC	-1%	-2%	·	·	·
CCOC(=O)C1=C(COC(=O)CCOc2ccc(C)cc2)NC(=O)NC1C (stereo unspecified)	18µM*	?	26µM*	·	·
Cc1cc(OCC(=O)Nc2cccnc2)c2c(C)cc(=O)oc2c1	0%	16%	15%	-9%	-4%
CC(C)c1onc(C(=O)N2CCN(c3ccc(F)cc3)CC2)c1[N+](=O)[O-]	0%	21µM*	12%	-2%	-11%
O=C(NC1CC1(c1ccccc1)c1ccccc1)c1ccccc1 (stereo unspecified)	16%	13%	·	·	·
NC(=O)c1cc(C(=O)c2ccc(Cl)cc2)c[nH]1	25%	-9%	?	7%	21%
COc1ccc(N2CCN(CCC(=O)c3ccc4ccccc4c3)CC2)cc1	10µM*	?	0%	?	?
Cc1cccc(N2CCN(C(=O)c3cn(C)c(=O)c4c3c3ccccc3n4C)CC2)c1C	?	?	23µM*	35%	1%
Cc1ccc(NS(=O)(=O)c2ccc(C)c(C(=O)NCC(c3ccccc3)N(C)C)c2)cc1 (stereo unspecified)	2%	0%	-12%	·	·
COc1ccc(C(=O)Nc2ccc(C(=O)O)cc2NC(=O)c2ccc(OC)cc2)cc1	?	-29%	?	1%	3%
CC1CCN(C(=O)CCN2C(=O)/C(=C/c3cccs3)SC2=S)CC1	23µM*	5.8µM*	-1%	?	?
CCc1sc(C(=O)Nc2nccs2)cc1C	10%	-9%	?	7.9µM*	?
CCCn1c(=O)c(C(=O)Nc2cccc(C)c2)c(O)c2ccccc21	11%	-15%	3%	?	13µM*
Cc1ccc(CNC(=O)C2(NC(=O)Nc3ccc(C)cc3)CCCCC2)cc1	-3%	16µM*	-6%	23%	-2%
Cc1cccc(N(C(=O)CNC(=O)c2cccs2)C(C(=O)NC2CCCC2)c2cccnc2)c1 (stereo unspecified)	3%	-3%	8%	2%	0%
